# The supplement of paper PMC8728848
# The full list was thinned out, with the strongest signals kept by preference.
# B1: E-Selectin (Homo sapiens), P16581 (protein)
# chain: MIASQFLSALTLVLLIKESGAWSYNTSTEAMTYDEASAYCQQRYTHLVAIQNKEEIEYLNSILSYSPSYYWIGIRKVNNVWVWVGTQKPLTEEAKNWAPGEPNNRQKDEDCVEIYIKREKDVGMWNDERCSKKKLALCYTAACTNTSCSGHGECVETINNYTCKCDPGFSGLKCEQIVNCTALESPEHGSLVCSHPLGNFSYNSSCSISCDRGYLPSSMETMQCMSSGEWSAPIPACNVVECDAVTNPANGFVECFQNPGSFPWNTTCTFDCEEGFELMGAQSLQCTSSGNWDNEKPTCKAVTCRAVRQPQNGSVRCSHSPAGEFTFKSSCNFTCEEGFMLQGPAQVECTTQGQWTQQIPVCEAFQCTALSNPERGYMNCLPSASGSFRYGSSCEFSCEQGFVLKGSKRLQCGPTGEWDNEKPTCEAVRCDAVHQPPKGLVRCAHSPIGEFTYKSSCAFSCEEGFELHGSTQLECTSQGQWTEEVPSCQVVKCSSLAVPGKINMSCSGEPVFGTVCKFACPEGWTLNGSAARTCGATGHWSGLLPTCEAPTESNIPLVAGLSAAGLSLLTLAPFLLWLRKCLRKAKKFVPASSCQSLESDGSYQKPSYIL
# Experiments:
# Experiment in all cases: glycan array binding signal (z-score within array); higher = stronger binding
# Conditions in all cases: glycan notation: IUPAC condensed, linker removed
# [1] = target: Fuc(a1-2)Gal(b1-4)[Fuc(a1-3)]GlcNAc(b1-3)Gal(b1-4)[Fuc(a1-3)]GlcNAc
# Outline: (§1)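 Columns mapping to the same glycan were averaged after glycan names were converted to IUPAC-condensed notation. The data come from 3228 arrays in the Consortium for Functional Glycomics database, limited to those with an available protein sequence. Binding is reported as a within-array Z-score averaged across arrays of one protein sequence and across linkers.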
# [2] = target: Fuc(a1-2)[Gal(a1-3)]Gal(b1-4)Glc
# Outline: as §1
# Fuc(a1-4)GlcNAc = target: Fuc(a1-4)GlcNAc
# Outline: as §1
# [3] = target: Gal(a1-3)[Gal(a1-4)]Gal(b1-4)GlcNAc
# Outline: as §1
# [4] = target: Gal(b1-3)GlcNAc(b1-3)Gal(b1-4)GlcNAc
# Outline: as §1
# Gal(b1-4)Glc = target: Gal(b1-4)Glc
# Outline: as §1
# [5] = target: Gal(b1-4)GlcNAc(b1-2)Man(a1-3)[Gal(b1-4)GlcNAc(b1-2)Man(a1-6)]Man(b1-4)GlcNAc(b1-4)GlcNAc
# Outline: as §1
# [6] = target: Gal(b1-4)GlcNAc(b1-3)Gal(b1-4)Glc
# Outline: as §1
# [7] = target: Gal(b1-4)GlcNAc(b1-3)[GlcNAc(b1-6)]Gal(b1-4)GlcNAc
# Outline: as §1
# [8] = target: Gal3S(b1-3)[Fuc(a1-4)]GlcNAc
# Outline: as §1
# Gal3S(b1-4)Glc = target: Gal3S(b1-4)Glc
# Outline: as §1
# Gal4S6S(b1-4)GlcNAc = target: Gal4S6S(b1-4)GlcNAc
# Outline: as §1
# Gal6S(b1-4)Glc = target: Gal6S(b1-4)Glc
# Outline: as §1
# Glc(b1-6)Glc = target: Glc(b1-6)Glc
# Outline: as §1
# [9] = target: GlcNAc(b1-2)Gal(b1-3)GalNAc
# Outline: as §1
# GlcNAc(b1-3)Gal = target: GlcNAc(b1-3)Gal
# Outline: as §1
# GlcNAc(b1-3)GalNAc = target: GlcNAc(b1-3)GalNAc
# Outline: as §1
# [10] = target: GlcNAc(b1-3)[GlcNAc(b1-4)][GlcNAc(b1-6)]GlcNAc
# Outline: as §1
# [11] = target: GlcNAc(b1-3)[GlcNAc(b1-6)]GlcNAc(b1-4)GlcNAc
# Outline: as §1
# [12] = target: Man(a1-3)[Man(a1-6)]Man(a1-6)[Man(a1-3)]Man
# Outline: as §1
# [13] = target: Neu5Ac(a2-3)Gal(b1-3)GalNAc(b1-3)Gal(a1-4)Gal(b1-4)Glc
# Outline: as §1
# [14] = target: Neu5Ac(a2-3)Gal(b1-3)[Fuc(a1-4)]GlcNAc
# Outline: as §1
# [15] = target: Neu5Ac(a2-3)Gal(b1-3)[Fuc(a1-4)]GlcNAc(b1-3)Gal(b1-4)[Fuc(a1-3)]GlcNAc
# Outline: as §1
# [16] = target: Neu5Ac(a2-3)Gal(b1-4)GlcNAc(b1-2)Man(a1-3)[Neu5Ac(a2-3)Gal(b1-4)GlcNAc(b1-2)Man(a1-6)]Man(b1-4)GlcNAc(b1-4)GlcNAc
# Outline: as §1
# [17] = target: Neu5Ac(a2-3)Gal(b1-4)[Fuc(a1-3)]GlcNAc(b1-3)Gal
# Outline: as §1
# [18] = target: Neu5Ac(a2-6)Gal(b1-4)GlcNAc(b1-2)Man(a1-6)[GlcNAc(b1-2)Man(a1-3)]Man(b1-4)GlcNAc(b1-4)GlcNAc
# Outline: as §1
# [19] = target: Neu5Ac(a2-6)GalNAc(b1-4)GlcNAc
# Outline: as §1
# [20] = target: Neu5Ac9Ac(a2-6)Gal(b1-4)GlcNAc
# Outline: as §1
# [21] = target: Neu5Gc(a2-3)Gal(b1-3)[Fuc(a1-4)]GlcNAc
# Outline: as §1
# Neu5Gc(a2-6)GalNAc = target: Neu5Gc(a2-6)GalNAc
# Outline: as §1
binder,measurement,setting,value
B1,glycan array binding signal (z-score),[1],-0.198
same,glycan array binding signal (z-score),[2],-0.226
same,glycan array binding signal (z-score),Fuc(a1-4)GlcNAc,-0.173
same,glycan array binding signal (z-score),[3],-0.265
same,glycan array binding signal (z-score),[4],-0.181
same,glycan array binding signal (z-score),Gal(b1-4)Glc,-0.251
same,glycan array binding signal (z-score),[5],-0.189
same,glycan array binding signal (z-score),[6],-0.075
same,glycan array binding signal (z-score),[7],-0.027
same,glycan array binding signal (z-score),[8],1.21
same,glycan array binding signal (z-score),Gal3S(b1-4)Glc,-0.07
same,glycan array binding signal (z-score),Gal4S6S(b1-4)GlcNAc,0.276
same,glycan array binding signal (z-score),Gal6S(b1-4)Glc,-0.044
same,glycan array binding signal (z-score),Glc(b1-6)Glc,-0.134
same,glycan array binding signal (z-score),[9],-0.209
same,glycan array binding signal (z-score),GlcNAc(b1-3)Gal,-0.024
same,glycan array binding signal (z-score),GlcNAc(b1-3)GalNAc,-0.266
same,glycan array binding signal (z-score),[10],-0.261
same,glycan array binding signal (z-score),[11],-0.105
same,glycan array binding signal (z-score),[12],-0.209
same,glycan array binding signal (z-score),[13],-0.173
same,glycan array binding signal (z-score),[14],9.04
same,glycan array binding signal (z-score),[15],3.76
same,glycan array binding signal (z-score),[16],-0.122
same,glycan array binding signal (z-score),[17],3.07
same,glycan array binding signal (z-score),[18],-0.282
same,glycan array binding signal (z-score),[19],-0.117
same,glycan array binding signal (z-score),[20],-0.181
same,glycan array binding signal (z-score),[21],12.1
same,glycan array binding signal (z-score),Neu5Gc(a2-6)GalNAc,-0.239
